# Data from publication PMC7862700, “An all-to-all approach to the identification of sequence-specific readers for epigenetic DNA modifications on cytosine”.
# Experiments:
# Test in all cases: DAPPL (digital affinity profiling via proximity ligation, sequencing); 10 mM Tris-HCl pH 7.5, 50 mM NaCl, 1 mM DTT, 4% glycerol, room temperature, 30 min; GST-TFs on glutathione beads, 16-mer random dsDNA library, 0.1% formaldehyde crosslink after washing; high values mean tight binding
# Conditions in all cases: protein: recombinant; tags: N-terminal GST; dsDNA, one strand shown
# [1] = molecular target: T1, FLI1 (Homo sapiens, UniProt Q01543 1-452)
# T1 sequence: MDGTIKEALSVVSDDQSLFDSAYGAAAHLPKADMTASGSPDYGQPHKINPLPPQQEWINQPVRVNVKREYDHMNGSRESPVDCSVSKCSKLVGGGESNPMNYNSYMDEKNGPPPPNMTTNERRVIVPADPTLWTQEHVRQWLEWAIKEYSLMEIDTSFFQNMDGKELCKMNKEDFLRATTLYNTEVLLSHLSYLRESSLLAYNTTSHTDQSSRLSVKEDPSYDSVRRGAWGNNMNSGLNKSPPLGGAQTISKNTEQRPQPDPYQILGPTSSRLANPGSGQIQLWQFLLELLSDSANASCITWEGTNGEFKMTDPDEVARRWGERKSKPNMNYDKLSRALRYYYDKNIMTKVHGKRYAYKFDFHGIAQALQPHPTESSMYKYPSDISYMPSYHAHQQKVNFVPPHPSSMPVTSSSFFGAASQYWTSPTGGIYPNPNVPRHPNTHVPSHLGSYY
# How it was run: (§1)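 Beads coated with glutathione captured GST-fused human transcription factors that had been expressed in yeast, and the factors were then given DNA barcodes and pooled with a tag-only sample. The pools were incubated with 200 nmole of a random double-stranded 16-mer DNA library in Tris/NaCl/DTT/glycerol buffer for 30 min at room temperature, washed, crosslinked with 0.1% formaldehyde and proximity-ligated with BsaI/T4 ligase at 37 °C for 1 h. PCR amplification and Illumina NextSeq500 sequencing came last. Binding signal is each hexamer's read frequency for a factor divided by its frequency for the tag-only sample.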
# [2] = molecular target: T2, ELK1 (Homo sapiens, UniProt P19419 1-428)
# T2 sequence: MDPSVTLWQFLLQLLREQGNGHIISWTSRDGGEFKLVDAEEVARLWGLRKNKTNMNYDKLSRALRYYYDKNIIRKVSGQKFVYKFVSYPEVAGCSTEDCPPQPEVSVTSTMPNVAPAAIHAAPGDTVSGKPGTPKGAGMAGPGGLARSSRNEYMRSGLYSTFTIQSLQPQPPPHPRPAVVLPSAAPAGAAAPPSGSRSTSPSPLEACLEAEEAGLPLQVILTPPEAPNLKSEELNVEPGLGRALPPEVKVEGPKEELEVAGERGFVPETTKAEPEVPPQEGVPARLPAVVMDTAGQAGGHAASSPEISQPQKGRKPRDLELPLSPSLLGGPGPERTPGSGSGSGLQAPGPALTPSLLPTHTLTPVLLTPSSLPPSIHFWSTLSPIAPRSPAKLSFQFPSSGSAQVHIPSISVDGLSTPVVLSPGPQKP
# How it was run: as §1
# [3] = molecular target: T3, GABPA (Homo sapiens, UniProt Q06546 1-454)
# T3 sequence: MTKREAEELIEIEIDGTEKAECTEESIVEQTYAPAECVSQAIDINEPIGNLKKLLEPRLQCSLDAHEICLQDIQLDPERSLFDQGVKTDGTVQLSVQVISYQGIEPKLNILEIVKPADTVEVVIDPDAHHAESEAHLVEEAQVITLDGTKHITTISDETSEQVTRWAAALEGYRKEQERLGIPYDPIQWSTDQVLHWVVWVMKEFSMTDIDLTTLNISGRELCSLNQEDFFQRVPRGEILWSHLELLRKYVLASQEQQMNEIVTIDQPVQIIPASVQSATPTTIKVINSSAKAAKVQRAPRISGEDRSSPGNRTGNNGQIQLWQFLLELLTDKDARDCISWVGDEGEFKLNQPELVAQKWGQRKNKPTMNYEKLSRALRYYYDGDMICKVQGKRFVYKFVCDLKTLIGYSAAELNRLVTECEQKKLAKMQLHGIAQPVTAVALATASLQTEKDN
# How it was run: as §1
# [4] = molecular target: T4, ERG (Homo sapiens, UniProt P11308 1-479)
# T4 sequence: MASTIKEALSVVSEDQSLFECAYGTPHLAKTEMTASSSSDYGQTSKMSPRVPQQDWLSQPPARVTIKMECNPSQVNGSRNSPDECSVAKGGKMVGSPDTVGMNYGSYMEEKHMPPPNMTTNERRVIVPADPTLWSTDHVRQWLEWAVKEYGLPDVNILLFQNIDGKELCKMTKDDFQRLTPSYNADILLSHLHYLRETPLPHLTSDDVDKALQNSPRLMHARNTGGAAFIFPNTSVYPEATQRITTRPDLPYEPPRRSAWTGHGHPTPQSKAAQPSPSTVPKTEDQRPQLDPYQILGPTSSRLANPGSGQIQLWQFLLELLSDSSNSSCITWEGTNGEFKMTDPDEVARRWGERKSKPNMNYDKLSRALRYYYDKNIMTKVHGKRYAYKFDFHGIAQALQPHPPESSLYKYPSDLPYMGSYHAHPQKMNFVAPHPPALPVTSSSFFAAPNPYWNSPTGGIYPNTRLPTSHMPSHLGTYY
# How it was run: as §1
# [5] = molecular target: ELF1 (Homo sapiens, UniProt P32519 1-619)
# Chain of ELF1 (P32519 whole entry): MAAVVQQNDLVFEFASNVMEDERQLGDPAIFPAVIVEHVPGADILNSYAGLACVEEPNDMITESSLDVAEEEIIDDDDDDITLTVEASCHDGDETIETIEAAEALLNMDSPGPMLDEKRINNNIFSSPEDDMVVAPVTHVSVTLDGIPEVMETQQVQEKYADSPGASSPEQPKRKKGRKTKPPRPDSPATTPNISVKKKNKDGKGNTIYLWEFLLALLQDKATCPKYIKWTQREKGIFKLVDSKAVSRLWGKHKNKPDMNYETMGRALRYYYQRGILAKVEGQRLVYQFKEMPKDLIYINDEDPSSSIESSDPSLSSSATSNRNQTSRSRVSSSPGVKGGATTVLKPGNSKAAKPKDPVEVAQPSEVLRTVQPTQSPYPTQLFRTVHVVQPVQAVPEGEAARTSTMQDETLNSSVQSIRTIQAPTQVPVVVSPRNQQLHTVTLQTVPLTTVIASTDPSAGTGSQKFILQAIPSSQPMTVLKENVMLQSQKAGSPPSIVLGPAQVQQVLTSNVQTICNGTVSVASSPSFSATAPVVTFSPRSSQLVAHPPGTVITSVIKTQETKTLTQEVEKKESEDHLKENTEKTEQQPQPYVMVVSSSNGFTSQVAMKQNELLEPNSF
# How it was run: as §1
# [6] = molecular target: T5, EHF (Homo sapiens, UniProt Q9NZC4 1-300)
# T5 sequence: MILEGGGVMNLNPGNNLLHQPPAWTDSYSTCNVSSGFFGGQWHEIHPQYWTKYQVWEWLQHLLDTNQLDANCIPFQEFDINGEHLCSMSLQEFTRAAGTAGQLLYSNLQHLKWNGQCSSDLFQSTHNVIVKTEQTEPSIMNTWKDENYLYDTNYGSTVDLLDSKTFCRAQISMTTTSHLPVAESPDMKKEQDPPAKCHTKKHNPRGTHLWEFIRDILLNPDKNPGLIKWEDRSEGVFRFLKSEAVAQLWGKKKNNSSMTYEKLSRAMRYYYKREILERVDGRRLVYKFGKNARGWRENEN
# How it was run: as §1
# [7] = molecular target: SPI1 (Homo sapiens, UniProt P17947 1-270)
# How it was run: as §1
# [8] = molecular target: SPIB (Homo sapiens, UniProt Q01892 1-262)
# Chain of SPIB (Q01892 whole entry): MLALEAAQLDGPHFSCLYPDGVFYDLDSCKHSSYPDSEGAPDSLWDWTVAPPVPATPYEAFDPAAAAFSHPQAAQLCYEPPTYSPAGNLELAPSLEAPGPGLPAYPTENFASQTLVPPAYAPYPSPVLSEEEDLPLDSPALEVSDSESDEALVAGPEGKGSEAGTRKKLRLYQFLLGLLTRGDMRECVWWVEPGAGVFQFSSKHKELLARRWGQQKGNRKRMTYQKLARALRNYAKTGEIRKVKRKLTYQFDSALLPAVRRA
# How it was run: as §1
# [9] = molecular target: T6, ELK3 (Homo sapiens, UniProt P41970 1-407)
# T6 sequence: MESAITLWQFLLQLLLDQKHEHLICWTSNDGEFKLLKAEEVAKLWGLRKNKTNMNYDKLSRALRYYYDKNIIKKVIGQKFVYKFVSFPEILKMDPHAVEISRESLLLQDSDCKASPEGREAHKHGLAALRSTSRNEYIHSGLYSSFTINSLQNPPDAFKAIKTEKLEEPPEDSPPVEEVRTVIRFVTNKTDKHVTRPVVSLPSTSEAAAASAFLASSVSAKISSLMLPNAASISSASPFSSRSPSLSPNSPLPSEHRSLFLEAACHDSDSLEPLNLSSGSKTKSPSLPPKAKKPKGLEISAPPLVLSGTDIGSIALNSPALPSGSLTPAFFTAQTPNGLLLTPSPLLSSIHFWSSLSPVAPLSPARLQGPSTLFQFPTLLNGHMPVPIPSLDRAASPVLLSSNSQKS
# How it was run: as §1
sequence,measurement,setting,value
CTACCA,binding signal,[1],"1.27 fold enrichment (6-mer frequency, TF over GST control)"
same,binding signal,[2],"1.27 fold enrichment (6-mer frequency, TF over GST control)"
same,binding signal,[3],"1.42 fold enrichment (6-mer frequency, TF over GST control)"
same,binding signal,[4],"1.29 fold enrichment (6-mer frequency, TF over GST control)"
same,binding signal,[5],"1.39 fold enrichment (6-mer frequency, TF over GST control)"
same,binding signal,[6],"1.22 fold enrichment (6-mer frequency, TF over GST control)"
same,binding signal,[7],"1.26 fold enrichment (6-mer frequency, TF over GST control)"
same,binding signal,[8],"1.23 fold enrichment (6-mer frequency, TF over GST control)"
same,binding signal,[9],"1.16 fold enrichment (6-mer frequency, TF over GST control)"
